Data taken from PubChem BioAssay (NCI).
This is part of a sample that, as a whole, favours compounds with a hit. Of some 79,000 tested, about 15% had one in any assay. The source made the active and inactive calls. Rule as the data show it: active = growth inhibition above about 70%; inactive = the rest.

Columns and labels:
[1] = NCI Yeast Anticancer Drug Screen. Data for the mec2-1 strain (AID 157); details: S. cerevisiae mec2-1 strain, stronger effect = higher value
Summary of the method: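 Readout is yeast growth inhibition, normalised to vehicle-treated controls, in the mec2-1 strain exposed to compound.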

[2] = NCI Yeast Anticancer Drug Screen. Data for the rad14 strain (AID 159);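 also: 0% = growth of vehicle-treated control cultures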; details: S. cerevisiae rad14 strain growth inhibition, stronger effect = higher value
Summary of the method: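 Yeast cells carrying a defined DNA-repair defect were exposed to compounds, and growth inhibition was calculated relative to vehicle-treated control cultures.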

[3] = NCI Yeast Anticancer Drug Screen. Data for the sgs1 mgt1 strain (AID 161);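 also: 0% = growth of cultures given vehicle only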; details: S. cerevisiae sgs1 mgt1 strain, stronger effect = higher value
Summary of the method: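 Yeast cells carrying a defined DNA-repair defect were exposed to test compounds. Growth inhibition was measured relative to vehicle-treated controls.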

[4] = NCI Yeast Anticancer Drug Screen. Data for the CLN2oe strain (AID 163);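 also: 0% = growth of vehicle-only control cultures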; details: S. cerevisiae CLN2oe strain, stronger effect = higher value
Summary of the method: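 Values reflect how much compound exposure reduced yeast growth, referenced to vehicle-exposed cells. Assay organism is a strain with a defined genetic change affecting cell-cycle control.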

[5] = NCI Yeast Anticancer Drug Screen. Data for the cln2 rad14 strain (AID 165);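 also: 0% = growth equal to vehicle treated cultures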; details: S. cerevisiae cln2 rad14 strain, stronger effect = higher value
Summary of the method: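 Relative to vehicle controls, growth inhibition of compound-treated cln2 rad14 yeast was recorded.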

[6] = NCI Yeast Anticancer Drug Screen. Data for the bub3 strain (AID 167); details: S. cerevisiae bub3 mutant strain, stronger effect = higher value
Summary of the method: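 Compounds were applied to a genetically altered yeast strain carrying a cell-cycle control defect. Growth inhibition was scored against vehicle-treated controls.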

[7] = NCI Yeast Anticancer Drug Screen. Data for the wt2 strain (AID 169);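 also: 0% = growth of vehicle-treated yeast cultures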; details: S. cerevisiae wt2 strain growth inhibition, stronger effect = higher value
Summary of the method: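 Values express reduction in yeast growth under compound treatment, referenced to vehicle-treated cells.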

[8] = NCI Yeast Anticancer Drug Screen. Data for the mlh1 strain (AID 171);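 also: 0% = growth of vehicle-treated control cultures of the same strain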; details: S. cerevisiae mlh1 strain growth inhibition, stronger effect = higher value
Summary of the method: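 Steps: expose the defined-mutant yeast strain to compound; expose a parallel culture to vehicle; measure growth; express compound effect as inhibition relative to the vehicle culture.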

[9] = NCI Yeast Anticancer Drug Screen. Data for the sgs1 strain (AID 173);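 also: 0% = growth of vehicle-only control cultures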; details: S. cerevisiae sgs1 mutant, stronger effect = higher value
Summary of the method: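 Treat defined-mutant yeast with compound; measure growth; calculate inhibition relative to vehicle-treated cells.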

[10] = NCI Yeast Anticancer Drug Screen. Data for the mlh1 rad18 strain (AID 175); details: S. cerevisiae mlh1 rad18 strain growth inhibition, stronger effect = higher value
Summary of the method: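 Test agents were incubated with a yeast strain of defined genotype (DNA damage repair defect). Inhibition of growth was derived by comparison with vehicle-exposed cultures.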

[11] = NCI Yeast Anticancer Drug Screen. Data for the rad18 strain (AID 177); details: S. cerevisiae rad18 mutant growth inhibition, stronger effect = higher value
Summary of the method: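 A genetically defined yeast mutant impaired in DNA damage repair was treated with test compounds, then its growth was measured against cultures receiving vehicle alone.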

[12] = NCI Yeast Anticancer Drug Screen. Data for the rad52 strain (AID 147);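 also: 0% = growth of vehicle-treated control cultures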; details: S. cerevisiae rad52 mutant growth inhibition, stronger effect = higher value
Summary of the method: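 Screen used a yeast mutant impaired in DNA repair. After compound exposure, growth was measured. Values reflect inhibition compared with vehicle-treated cells.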

[13] = NCI Yeast Anticancer Drug Screen. Data for the rad50EPP+ strain (AID 151);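 also: 0% = growth of vehicle-treated control cultures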; details: S. cerevisiae rad50 mutant strain, stronger effect = higher value
Summary of the method: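 Exposing the rad50EPP+ strain to each compound, growth was compared with vehicle-only cultures to give inhibition.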

[14] = NCI Yeast Anticancer Drug Screen. Data for the mgt1 strain (AID 153); details: S. cerevisiae mgt1 mutant growth inhibition, stronger effect = higher value
Summary of the method: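 Genetically defined yeast (mgt1) treated with compound; inhibition of growth expressed against vehicle-treated controls.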

[15] = NCI Yeast Anticancer Drug Screen. Data for the rad50 strain (AID 155);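 also: 0% = growth of vehicle-only cultures of the same strain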; details: S. cerevisiae rad50 strain growth inhibition, stronger effect = higher value
Summary of the method: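 Yeast carrying a defined DNA repair defect were exposed to test compounds, and growth was compared with vehicle-treated controls to give percent inhibition.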

[16] = at 5.0 µM (retest, dose inferred, filed as 0.5)
[17] = at 50.0 µM (retest, dose inferred, filed as 5.0)

Measured: growth inhibition

OC(CCNCc1ccccc1)c1ccc2ccccc2c1 (stereo unspecified)
inactive: [1]; at 100.0 µM 58% | [2]; at 1.2 µM 32% | [2]; at 3.7 µM 56% | [3]; [16] 9% | [4]; at 1.2 µM 19% | [4]; at 3.7 µM 53% | [4]; at 11.0 µM 68% | [5]; [16] 29% | [6]; at 1.2 µM 29% | [6]; at 3.7 µM 45% | [6]; [16] 37% | [6]; at 11.0 µM 68% | [7]; at 1.2 µM 24% | [7]; at 3.7 µM 65% | [8]; at 1.2 µM -4% | [8]; at 3.7 µM 31% | [8]; at 11.0 µM 45% | [9]; at 1.2 µM 18% | [9]; at 3.7 µM 20% | [10]; [16] 51% | [10]; at 50.0 µM 65.7% | [11]; at 1.2 µM -1% | [11]; at 3.7 µM 31% | [11]; at 11.0 µM 45%
active: [2]; at 11.0 µM 85% | [2]; at 33.0 µM 96% | [2]; at 100.0 µM 99% | [3]; [17] 93% | [3]; at 50.0 µM 80.7% | [4]; at 33.0 µM 80% | [4]; at 100.0 µM 93% | [5]; [17] 80% | [5]; at 50.0 µM 75.2% | [6]; at 33.0 µM 91% | [6]; [17] 91% | [6]; at 50.0 µM 72% | [6]; at 100.0 µM 96% | [7]; at 11.0 µM 83% | [7]; at 33.0 µM 95% | [7]; at 100.0 µM 96% | [8]; at 33.0 µM 80% | [8]; at 100.0 µM 95% | [9]; at 11.0 µM 70% | [9]; at 33.0 µM 92% | [9]; at 100.0 µM 95% | [10]; [17] 96% | [11]; at 33.0 µM 70% | [11]; at 100.0 µM 87%

CN(C)/C=C/c1nnc([N+](=O)[O-])s1
inactive: [12]; at 1.2 µM -2% | [12]; at 3.7 µM -3% | [12]; at 11.0 µM 5% | [12]; at 33.0 µM 28% | [13]; at 1.2 µM 1% | [13]; at 3.7 µM 12% | [13]; at 11.0 µM 35% | [13]; at 33.0 µM 65% | [14]; at 1.2 µM -7% | [14]; at 3.7 µM -5% | [14]; at 11.0 µM -5% | [14]; at 33.0 µM -5% | [15]; at 1.2 µM -8% | [15]; at 3.7 µM -3% | [15]; [16] -144% | [15]; at 11.0 µM 49% | [1]; at 1.2 µM 4% | [1]; at 3.7 µM 0% | [1]; [16] -48% | [1]; at 11.0 µM -6% | [1]; at 33.0 µM 1% | [1]; [17] 4% | [3]; [16] -63% | [4]; at 1.2 µM -2% | [4]; at 3.7 µM -3% | [4]; at 11.0 µM -2% | [4]; at 33.0 µM 9% | [5]; [16] -63% | [5]; [17] -23% | [5]; at 50.0 µM 28.6% | [6]; at 1.2 µM -5% | [6]; at 3.7 µM -2% | [6]; [16] -65% | [6]; at 11.0 µM -3% | [6]; at 33.0 µM 6% | [7]; at 1.2 µM -1% | [7]; at 3.7 µM -1% | [7]; at 11.0 µM -2% | [7]; at 33.0 µM 7% | [8]; at 1.2 µM 5% | [8]; at 3.7 µM -8% | [8]; at 11.0 µM -1% | [8]; at 33.0 µM 41% | [10]; [16] -115% | [11]; at 1.2 µM 0% | [11]; at 3.7 µM 5% | [11]; at 11.0 µM 21% | [11]; at 33.0 µM 56%
active: [12]; at 100.0 µM 98% | [13]; at 100.0 µM 96% | [14]; at 100.0 µM 98% | [15]; at 33.0 µM 94% | [15]; [17] 90% | [15]; at 50.0 µM 95% | [15]; at 100.0 µM 97% | [1]; at 50.0 µM 76.2% | [1]; at 100.0 µM 90% | [3]; [17] 80% | [3]; at 50.0 µM 94% | [4]; at 100.0 µM 97% | [6]; [17] 77% | [6]; at 50.0 µM 96% | [6]; at 100.0 µM 98% | [7]; at 100.0 µM 98% | [8]; at 100.0 µM 99% | [10]; [17] 77% | [10]; at 50.0 µM 89.8% | [11]; at 100.0 µM 97%
